Screening data deposited in PubChem by National Center for Advancing Translational Sciences (NCATS).
Compounds with a hit are over-represented: about 6.8% of the library has one in this group of screens.
KB-3-1 cytotox – kills parental KB-3-1 adenocarcinoma cells; Potency, µM (highest dose often 46.1 µM), most hits filed as cytotoxic; 1.4% of 400,000 active; KB-3-1 viability, CellTiter-Glo ATP luminescence, 72 h; note: % is set by controls: 0 for no effect and ±100 for the full control effect; nearly all actives have a fitted effect of over 60% in size
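Parental KB-3-1 viability, qHTS format: 72 h compound exposure, 37 °C; CellTiter-Glo; media-only wells and DMSO plates as controls; concentration-effect fits on corrected data.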
KB-V1 cytotox – KB-V1 MDR subline cytotoxicity; Potency, µM (doses to about 46.1 µM), most hits filed as cytotoxic; KB-V1 MDR cells viability, CellTiter-Glo, 72 h; 3.4% of 400,000 active; note: % is set by controls: 0 for no effect and ±100 for the full control effect; nearly all actives have a fitted effect of over 60% in size
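Drug-selected KB-V1 cells, grown in DMEM lacking phenol red with 10% FBS, receive compound titrations; after three days at 37 degrees C, surviving cell ATP is quantified by CellTiter-Glo luminescence and responses normalized and curve-fitted.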
MCF10A rereplic – DNA re-replication induction in MCF 10a cells; Potency, µM (series often up to 46.1 µM), without a hit: at the top dose activity, positive = re-replication, actives largely listed as activators; AID 624296; MCF 10A DNA re-replication, Hoechst nuclear intensity, 48 h; 2.9% of 350,000 active; note: % of control where 0% means no effect; nearly all actives have a fitted effect of over 50% in size
PINK1 modulator – modulators of PINK1 expression. Potency, µM (highest dose often 76.6 µM), for the others: top-dose activation (PINK1 increase), hits mostly activators. 0.2% of 410,000 active. PINK1 immunofluorescence, high-content cytometry, 24 h; active = well fitted activation curve with a large enough effect; inconclusive = small, poorly fitted or top-dose-only effect; cell line not stated here; note: % of control where 0% means no effect; nearly all actives have a fitted effect of over 65% in size
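Measures PINK1 amount and localization on or inside mitochondria by immunofluorescence. Stable cells get compounds at 5 concentrations for 24 hours before fixation and staining; CCCP controls included.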
PTAP TSG101 blk – blocks PTAP/TSG101 interaction to inhibit HIV-1 budding | AID 493005 | Potency, µM (titrated, usually from 115 µM), without a hit: at the highest dose activity change, negative = inhibition, hits mostly inhibitors | 340,000 tested, under 10 active | Fluorescence polarization, FITC-PTAP peptide / Tsg101 binding | Q99816; active = well fitted inhibition curve with a large enough effect in the main read-out, with a control signal flat, not every such curve was filed as active; inconclusive = small, poorly fitted or top-dose-only effect, or effect the other way, or a change in a side signal; inactive = no such curve, though single readings can be large or run the other way; note: % of control where 0% means no effect
Target sequence (Q99816 whole entry, looked up): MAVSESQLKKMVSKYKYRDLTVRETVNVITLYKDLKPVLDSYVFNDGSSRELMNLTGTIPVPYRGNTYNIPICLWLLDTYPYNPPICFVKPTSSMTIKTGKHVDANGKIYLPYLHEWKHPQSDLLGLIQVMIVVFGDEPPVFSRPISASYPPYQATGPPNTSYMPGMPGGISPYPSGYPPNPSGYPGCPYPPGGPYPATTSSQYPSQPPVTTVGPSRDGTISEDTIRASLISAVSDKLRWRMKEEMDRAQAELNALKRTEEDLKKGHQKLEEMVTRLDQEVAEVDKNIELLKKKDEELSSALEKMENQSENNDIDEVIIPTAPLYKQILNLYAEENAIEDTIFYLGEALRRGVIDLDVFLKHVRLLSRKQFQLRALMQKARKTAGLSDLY
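Steps: Tsg101 binding domain dispensed (10 uM final), compounds pinned in DMSO, FITC-labeled PTAP-motif peptide added (50 nM final); after 20 min binding at room temperature, polarization measured.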
SW480 rereplic – inducers of DNA re-replication in SW480 colon cancer cells; SW480 DNA re-replication, Hoechst DNA content imaging, 48 h; Potency, µM (top dose mostly 46.1 µM), inactives show at the top dose re-replication activation, hits mostly activators; 1.8% of 340,000 active; AID 624297; note: % of control where 0% means no effect; nearly all actives have a fitted effect of over 55% in size
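Readout is total intensity of Hoechst-stained nuclei, excited at 405 nm and collected at 500-530 nm. Compound treatment lasted 48 hr at 37 C in 5% CO2 before staining.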
The depositor's hits bear a star; i = inactive; ? = inconclusive; . = not tested or not shown; [ ] = dose if it differs, or a comment. Unless noted, calls come from the whole dose curve; as a rule, active = well fitted curve in the direction sought with a large enough effect; inconclusive = small, poorly fitted or top-dose-only effect, or another doubt; inactive = no such curve, though single readings can be large; an effect the other way counts as inactive or inconclusive. Potency is the fitted concentration of half-maximal effect.

SMILES	KB-3-1 cytotox	KB-V1 cytotox	MCF10A rereplic	PINK1 modulator	PTAP TSG101 blk	SW480 rereplic
Cc1ccc(-c2[nH]c(-c3ccc(C(=O)O)cc3)nc2-c2ccccc2)cc1	i	i	9.2µM*	1.2%	-2.0%	?
Cc1cc(C)c2c(N)c3ccccc3nc2n1	i	?	?	-4.2%	-5.1%	?
Cc1cc(C(=O)OCC(=O)NCc2ccco2)c(C)n1-c1ccc(F)cc1	?	1.3µM*	2.06µM*	3.9%	-2.6%	3.66µM*
CNCc1c(OCc2ccccc2F)ccc2ccccc12	i	11.6µM*	?	-1.3%	0.8%	?
CC(=O)Nc1ccc2ccc3cccc4ccc1c2c34	i	i	6.51µM*	1.4%	-5.0%	20.6µM*
Cc1cc(C)nc(NC(=O)c2cc([N+](=O)[O-])cc([N+](=O)[O-])c2)n1	i	i	?	-2.1%	-1.3%	12.0%
CC1CCc2c(sc(NC(=O)/C=C/c3cccs3)c2C(=O)O)C1 (centres undefined)	18.4µM*	i	-5.6%	-0.3%	-7.3%	0.9%
O=C(Nc1c2c(nc3ccccc13)CCCC2)c1ccccc1F	i	i	3.7%	7.6%	1.8%	-2.3%
CNCCC=C1c2ccccc2CCc2ccccc21	i	20.6µM*	?	2.3%	-1.0%	-76.7%
CCC(=O)Nc1cccc(C2=NN(c3ccccc3)C(c3ccc(OC)cc3)C2)c1 (centres undefined)	i	i	?	2.3%	-0.2%	18.4µM*
Cc1cc(C)c2c(CC(=O)N(Cc3ccccc3)C3CCS(=O)(=O)C3)coc2c1 (centres undefined)	i	?	.	0.0%	.	.
COc1ccc(CNS(=O)(=O)c2ccc(C(=O)N(C)C)s2)cc1	i	?	.	0.6%	.	.
Clc1ccc(-c2c[n+](Cc3ccc(Cl)cc3Cl)c3n2CCCCC3)cc1	?	i	14.6%	?	-0.5%	12.4%
COc1cc(/C=C/c2ccc3cccc(O)c3n2)cc(OC)c1OC	?	?	?	6.6%	-3.2%	17.3%
Cc1c(C(=O)NC(C)(C)C)sc2ncnc(NCCN(C)C)c12	.	.	.	0.0%	.	.
Cc1ccc(-c2cc3nc(C)cc(NCc4ccco4)n3n2)cc1	i	14.6µM*	5.17µM*	17.4%[38.3 µM]	.	?
Cc1nn(C)cc1CN1CCOc2ccc(CN3CCC(Oc4cccnc4)CC3)cc2C1	.	.	.	-0.7%	.	.
Cc1cccc(-c2noc(CCC(=O)Nc3ccccc3)n2)c1	i	i	-6.0%	4.1%[38.3 µM]	-4.2%	-10.3%
Cn1nnnc1SCCNCc1cc(Cl)ccc1OCc1ccccc1	i	5.17µM*	?	-0.1%	2.1%	14.0%
O=C(CSc1oc(-c2ccc(F)cc2)nc1S(=O)(=O)c1ccc(Cl)cc1)c1ccccc1	i	i	.	-1.6%	.	.
COc1ccc(NC(=S)NC(NC(=O)c2cccc(Cl)c2)C(Cl)(Cl)Cl)c([N+](=O)[O-])c1 (centres undefined)	?	?	?	?	-5.9%	?
COc1ccccc1-c1noc(CCC(=O)Nc2cccc(C(F)(F)F)c2)n1	?	20.6µM*	18.1%	0.3%	-9.2%	0.7%
COc1cccc(NC(=O)Cn2c(=O)n(-c3ccc(C)cc3)c(=O)c3ccccc32)c1	?	i	.	-1.0%	.	.
O=C(c1ccc2c(c1)N(Cc1ccccc1)C(=O)c1ccccc1S2)N1CCCC1	i	2.31µM*	16.7%	0.5%	-1.7%	-7.8%
Cc1cc([N+](=O)[O-])ccc1NC(=O)/C=C/c1cccs1	?	8.2µM*	-62.3%	11.6%	-0.5%	-94.2%
CCOC(=O)c1c(C)oc2ccc(OCc3cc(C(=O)OC)oc3C)cc12	i	i	6.51µM*	2.2%	-0.4%	29.4%
Oc1cccnc1Sc1cccc(C(F)(F)F)c1	i	i	5.7%	0.5%	0.4%	-0.4%
O=C(CSc1nc2ccccc2s1)Nc1cc(S(=O)(=O)N2CCOCC2)ccc1Cl	i	18.4µM*	8.4%	-0.9%	-0.5%	9.8%
CNCc1c(OCc2ccccc2)ccc2ccccc12	i	i	-13.3%	9.4%	0.2%	1.5%
